Each structure is given as a SMILES string.

For this assay, the target named is Tumor necrosis factor receptor superfamily member 10B (Homo sapiens) (UniProt O14763). Kind of assay: caspase-8 TRAIL sensitization, hit retest, confirmation, cell-based, NB7+caspase-8, with/without TRAIL, luminescence panel (AID 651596). To be noted: NB7 neuroblastoma + caspase-8, TRAIL sensitization, luminescence viability, with TRAIL, mean of runs, at 10 µM, stronger effect = higher value.
Sequence of Tumor necrosis factor receptor superfamily member 10B (Homo sapiens) (O14763 whole entry, looked up): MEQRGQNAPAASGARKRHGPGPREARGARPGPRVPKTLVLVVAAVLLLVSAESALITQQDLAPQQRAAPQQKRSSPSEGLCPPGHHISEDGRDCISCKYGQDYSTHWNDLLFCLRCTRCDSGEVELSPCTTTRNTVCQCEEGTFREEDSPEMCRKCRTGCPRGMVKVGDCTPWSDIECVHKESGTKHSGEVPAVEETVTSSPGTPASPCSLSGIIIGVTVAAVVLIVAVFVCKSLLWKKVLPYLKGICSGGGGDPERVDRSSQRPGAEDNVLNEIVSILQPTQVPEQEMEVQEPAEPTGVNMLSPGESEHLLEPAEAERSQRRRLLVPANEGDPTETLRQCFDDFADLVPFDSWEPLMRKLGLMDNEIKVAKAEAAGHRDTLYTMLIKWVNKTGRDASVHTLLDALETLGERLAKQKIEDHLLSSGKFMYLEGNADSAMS
As to `O=C(/C=C/c1ccccc1Cl)Nc1cccc(O)c1`, the activity was 61.3%.

Turning to `COc1ccccc1C(CNc1ccc(S(=O)(=O)N2CCCC2)cc1[N+](=O)[O-])N(C)C` (stereo not drawn), the activity worked out at 52.1%.

On to `Cc1cccc(C)c1NC(=O)C1CCN(S(C)(=O)=O)CC1`, for which the activity came to 0.425%.

Regarding `COc1ccc(C2C(C(=O)N3CCN(c4ccccc4F)CC3)c3ccccc3C(=O)N2C)cc1` (stereo not drawn), the activity was 74.5%.

With `O=C(NC(=S)Nc1ccccn1)c1ccc(-c2ccccc2)cc1`, the activity came to 76.3%.

Regarding `Cc1cc(C(=O)COC(=O)c2n[nH]c3ccccc23)c(C)n1CC1CCCO1` (stereo not drawn), the activity worked out at 77.5%.

`COc1ccc(Oc2c(Cl)cnn(-c3ccc(F)cc3)c2=O)cc1`: the activity amounted to 98%.

With `CCCCc1ccc(NC(=O)c2ccc(N(C)S(C)(=O)=O)cc2)cc1`, the activity came to 25.8%.

Take `COc1ccc(-c2csc(NC(=O)C3CCN(c4ncnc5sc(C)c(C)c45)CC3)n2)cc1OC`: the activity turned out to be 84.3%.

Consider `C/C(Cn1nnc([N+](=O)[O-])n1)=N\NC(=O)c1ccc(O)cc1`, for which the activity was 50.4%.

On to `O=C(CC1SC(=O)N(Cc2cccc3ccccc23)C1=O)Nc1nccs1` (stereo not drawn), for which the activity was 33%.

For `C/C(=N\Nc1nc(C)cc(-c2ccccc2)n1)c1cccc(N)c1`, the activity stood at 41.5%.

Take `C/C(=N\Nc1nc2ccccc2[nH]1)c1ccc(N2CCOCC2)cc1`: the activity was determined as 80.9%.

On to `COc1ccc(-c2cc3cccc(OC)c3oc2=O)cc1`, for which the activity came out at 81.8%.

`Cn1c(C(=O)NCCC2=CCCCC2)cc2c(=O)n3ccccc3nc21`: the activity was determined as 59.6%.

Regarding `O=C(/C=C/C(Cl)(Cl)Cl)Nc1ccc(Cl)cc1`, the activity amounted to 98.8%.

Turning to `CCN1CCN(c2c(Cl)cccc2NC(=O)c2ccc([N+](=O)[O-])o2)CC1`, the activity is 52.3%.

As to `CCCOc1ccc(-c2nc(N3CCN(C)CC3)c3ccccc3n2)cc1`, the activity was found to be 71%.

Source of the values: PubChem BioAssay.
